Results: PubChem BioAssay AID2315 (National Center for Advancing Translational Sciences (NCATS), 2010)
The campaign covered roughly 290,000 compounds. About 27,000 (9.3%) were called active. The full list was thinned out, with actives kept by preference. Values without a mark were called inactive. Cut-off read from the data, not from the text of the source: active = inhibition mostly above about 28% (no sharp cut-off); inactive = mostly below about 43%.

Assay: A qHTS for Small Molecule Inhibitors of Shiga Toxin; note: 0% is about no effect
Conditions: Vero cells, Shiga toxin protein synthesis inhibition reporter; at 38.7 µM, hits give high values

| Structure (SMILES) | inhibition |
| --- | --- |
| CCN(CC(=O)NCc1ccco1)S(=O)(=O)c1ccc(F)cc1 | -12.2% |
| COc1ccc(C2CC(c3cccs3)=NN2C(=O)COC(=O)c2cc3ccccc3cc2O)cc1OC (stereo not given) | -13.7% |
| Cc1cc(Nc2ccccc2)n(C(=O)c2ccc(N)cc2)n1 | 47.2% (active) |
| Cc1cc(C)c(S(=O)(=O)c2ccc(F)cc2C)c(=O)[nH]1 | 3.7% |
| CCOc1ccc(/C=C2\SC(=S)N(NC(=O)c3ccncc3)C2=O)cc1OC | -10.1% |
| C/C(=N\NC(=O)c1cccnc1)c1ccc(-c2ccccc2)cc1 | 20.1% |
| CCOc1ccc(NC(=O)CSc2nncn2C)cc1 | -2.49% |
| C/C(N)=C(/C#N)C(=O)COC(=O)c1cc(-c2ccccc2)nc2ccc(Br)cc12 | -3.47% |
| Cc1nc2ccc(NC(=S)N3CCC(C)CC3)cc2nc1C | 33.9% (active) |
| O=C(Nc1cccc2cccnc12)c1cccc(Cl)c1 | 87.7% (active) |
| CC(=O)c1ccc(NC(=O)c2ccc(-n3cncn3)c([N+](=O)[O-])c2)cc1 | -21.9% |
| Cc1ccc(CCNC(=O)c2ccc3nc4ccccc4c(=O)n3c2)cc1 | 5.74% |
| COc1cc(Br)c(-c2sc(Nc3ccccc3)n[n+]2-c2ccccc2)cc1OC | -9.06% |
| c1ccc(-c2cc(-c3ccccc3)[nH]n2)cc1 | 129% (active) |
| COc1ccc(-c2nc(CS(=O)(=O)CC(=O)NCc3cccc(Br)c3)c(C)o2)cc1 | 4.36% |
| COc1ccc(N(CC(=O)N2CCCCCC2)S(=O)(=O)c2ccccc2)cc1 | 32.1% |
| Cc1ccc2nc(COc3ccc(N(C)S(=O)(=O)c4ccccc4)cc3)cc(=O)n2c1 | 13.5% |
| Cc1ccc(NC(=O)Nc2cccnc2)cc1 | 29% (active) |
| CN(Cc1ccccc1)CC(O)COc1ccc(CNCc2cc3ccccc3s2)cc1 (stereo not given) | -3.31% |
| Cc1ccc(N2C(=O)C3C4C=CC(CC4)C3C2=O)cc1Cl (stereo not given) | 6.23% |
| CCOC(=O)c1cc(OC(=O)c2ccccc2Cl)n(-c2ccccc2)n1 | 35.8% |
| COc1ccc(C(=O)COC(=O)Cn2cnc3c2c(=O)n(C)c(=O)n3C)c(OC)c1 | -5.14% |
| Cc1ccc(SCC(=O)c2cc(C)c(OC(=S)N(C)C)c(C)c2)cc1 | 37.1% |
| COCCNC(=O)c1ccccc1-c1nc(-c2ccccc2Cl)no1 | 79.4% (active) |
| COC(=O)[C@H](Cc1ccccc1)NC(=O)N1CC(C)OC(C)C1 (stereo not given in full) | -8.27% |
| CC(=O)c1cccc(S(=O)(=O)N2CCC(n3nnc4cc(F)ccc43)CC2)c1 | 7.77% |
| COCCc1nn2c(=O)cc(COC(=O)c3cc(OC)c(OC)c(OC)c3)nc2s1 | -8.18% |

| Structure (SMILES) | inhibition |
| --- | --- |
| COc1ccc(-c2cc3ccc(OCc4nn[nH]n4)cc3oc2=O)cc1 | 10.3% |
| Cc1c(OC(C)C(=O)NCC2CCC(C(=O)O)CC2)ccc2c1oc(=O)c1ccccc12 (stereo not given) | -3.63% |
| CCCCOP(=O)(c1ccc(N(C)C)cc1)C(O)c1cc(OC)ccc1OC (stereo not given) | -2.17% |
| COC(=O)Cn1cnc2scc(-c3ccc(C)c(C)c3)c2c1=O | -16.4% |
| COc1ccc(Cl)cc1C(=O)NCc1cn(C)nc1C | -46.7% |
| CCCCn1c(N)c(N(CC)C(=O)c2ccccc2C(F)(F)F)c(=O)[nH]c1=O | 3.43% |
| CCc1cc2c(=O)n(-c3ccccc3)c(SCC(=O)O)nc2s1 | -7.15% |
| O=C(CSc1nnc(-c2ccc([N+](=O)[O-])cc2)o1)Nc1ccccn1 | 88.1% (active) |
| O=S(=O)(Cc1nnnn1-c1ccc(Br)cc1)c1ccc(F)cc1 | -1.52% |
| COc1cccc(-c2nc3cc(C)ccc3o2)c1 | 65% (active) |
| Cc1nn(Cc2ccc(Cl)cc2)c(Cl)c1/C=N/NC(=O)CNc1ccccc1F | -6.45% |
| COc1cc(NC(=O)CCNC(=O)Cn2ccc3ccccc3c2=O)cc(OC)c1OC | 11.7% |
| CC(C)c1nc(-c2ccccn2)no1 | 46.2% (active) |
| COc1ccc(C(=O)NC(=S)N2CCNC(=O)C2CC(=O)OC(C)C)cc1 (stereo not given) | -13.5% |
| COc1cc(NC(=O)CSc2ccc(-c3cccnc3)nn2)cc(OC)c1 | 15.3% |
| Cc1ccc(-c2cc(C(=O)N3CCC4(CC3)OCCO4)no2)cc1 | 58.1% (active) |
| CCn1c(=O)c2ccccc2n(CC(=O)N2CCCc3ccccc32)c1=O | -12.6% |
| C/[N+]([O-])=C\c1ccc([N+](=O)[O-])o1 | -7.77% |
| CCOC(=O)CNc1nc(Cl)nc(Nc2ccccc2)n1 | 65.7% (active) |
| O=C(CCCO)N/N=C/c1cc(Br)ccc1O | 13.6% |
| O=C(CSc1ccc(-c2cccs2)nn1)Nc1ccccc1F | 32.3% |
| COc1cccc(OCCCN2CCCCCC2)c1 | 11.6% |
| COc1ccc(-c2csc(Cc3nc(O)cs3)n2)cc1 | 94.8% (active) |
| CSCCC(NS(=O)(=O)c1ccccc1F)C(=O)N1CC=C(c2ccccc2)CC1 (stereo not given) | -9.3% |
| CCOC(OCC)c1ccc(/C=C\c2nccc(N)n2)cc1 | 62.4% (active) |
| CCOC(=O)c1nn(-c2cccc(C)c2)cc1C(=O)c1ccccc1 | 152% (active) |
| Cc1onc(-c2ccccc2)c1C(=O)N1CCN(S(=O)(=O)c2ccccc2C(F)(F)F)CC1 | 61.7% |

| Structure (SMILES) | inhibition |
| --- | --- |
| O=C(Nc1ccc(S(=O)(=O)Nc2nccs2)cc1)c1cccc(S(=O)(=O)N2CCOCC2)c1 | -3.68% |
| COc1ccc(NC(=O)c2sc(N)nc2-c2ccccc2)cc1 | 9.77% |
| COc1cccc2c(C)c(C(=O)O)[nH]c12 | -35.1% (active) |
| O=C(NC1CCCC1)c1ccc(Br)s1 | 30.7% |
| CC(C)[C@@H](NC(=O)OC(C)(C)C)C(=O)NCC1CCC(C(=O)N[C@@H](Cc2ccccc2)C(=O)O)CC1 (stereo not given in full) | 2.35% |
| CN(CC1CCCO1)S(=O)(=O)c1ccc(C(=O)Nc2ccc([N+](=O)[O-])cc2)cc1 (stereo not given) | 14% |
| CCOC(=O)C1CCN(C(=O)CN2C(=O)c3cccnc3Oc3ccc(C)cc32)CC1 | -9.03% |
| O=S(=O)(NCCc1ccc(Cl)cc1)c1cccs1 | 10.5% |
| COc1ccc(CN2CN(C3CCCC3)CSC2=S)cc1 | 17.5% |
| COc1cccc(/C=C2/SC(=S)N(CC(=O)NC3C=CS(=O)(=O)C3)C2=O)c1 (stereo not given) | 16.1% |
| Cc1c2cnn(CC(=O)NCc3ccccn3)c(=O)c2c(C)n1Cc1ccc(Cl)cc1 | -4.19% |
| CCOC(=O)c1cn(Cc2cccc(C)c2)nn1 | 1.57% |
| Cc1cc(Cl)c2oc(C(=O)NC(C)c3ccncn3)c(C)c2c1 (stereo not given) | 14.6% |
| CC1CCN(C(=O)/C(=C\c2ccccc2)NC(=O)c2ccccc2)CC1 | 5.08% |
| COc1ccc(OC)c(S(=O)(=O)n2c([N+](=O)[O-])cnc2C)c1 | -7.62% |
| CCCC(=O)N1c2ccc(-c3csc(N)n3)cc2CC1C (stereo not given) | 71.3% (active) |
| O=C(CN1CCCCCC1)Nc1ccc(Cl)cc1F | 1.73% |
| CNC(=O)c1csc(-c2ccccc2)n1 | 25.9% |
| C#CCOc1ccccc1/C=C1/C(=O)ON=C1C | 3.31% |
| COc1ccc(C(=O)c2c(C)c(CCC#N)n3ccccc23)c(OC)c1 | -12.7% |
| CSc1nnc(CNC(=O)c2ccccc2)n1-c1ccc(F)cc1 | -6.7% |
| CCOc1cc(/C=N/NC(=O)CN2CCCCC2)ccc1O | -8.43% |
| COc1ccc(S(=O)(=O)N(C)CC(=O)NCCCN2CCOCC2)cc1Cl | -12.5% |
| O=C(Nc1ccc2c(c1)C(=O)OC2)Nc1cccc2ccccc12 | 12.8% |
| CC(=O)C(C)n1cnc2scc(-c3ccc(C)cc3)c2c1=O (stereo not given) | -5.64% |
| COc1cccc(N(CC(=O)NC2CCCCCC2)S(=O)(=O)c2ccccc2)c1 | -29.3% |
| Cc1cc(N=Nc2ccc3ccccc3c2)ccc1O | 107% (active) |

| Structure (SMILES) | inhibition |
| --- | --- |
| COc1ccc(NC(=O)N2CCCC(C(=O)Nc3ccccc3OC)C2)cc1 (stereo not given) | -5.66% |
| CC(C)(C)c1ccc(SCCc2ccncc2)cc1 | 69.1% (active) |
| C/C(=N/NC(=O)c1ccc(Br)o1)c1ccc(C)o1 | 91.6% (active) |
| COc1ccc(C(=O)Nc2cccc(S(C)(=O)=O)c2)cc1 | 21.9% |
| Cc1[nH]n(-c2cccc(Cl)c2)c(=O)c1-c1ccc(Cl)cc1 | 34.8% |
| CCCOc1ccc(Cn2ccnc2)cc1[N+](=O)[O-] | -8.54% |
| CC(=O)Nc1ccc(CC#N)cc1 | -1.48% |
| Cc1ccnc(NS(=O)(=O)c2ccc(NC(=O)c3oc4ccc(F)cc4c3C)cc2)n1 | -7.64% |
| CCOC(=O)c1[nH]c2ccc(OC)cc2c1NC(=O)CCN1CCN(Cc2ccccc2)CC1 | -3.91% |
| C=C(C)C(=O)Nc1cccc(C(C)=O)c1 | -10.8% |
| COc1ccc(Nc2ncnc3sc(C)cc23)cc1 | 56.1% (active) |
| Cc1ccc(C(=O)Cn2cc([N+](=O)[O-])nc2C)cc1 | -7.99% |
| Cc1ccccc1NC(=O)NNC(=O)OC(C)(C)C | -3.29% |
| CCCCc1ccc(NC(=S)NCCCN2CCOCC2)cc1 | -8.23% |
| COc1ccccc1CN1CC(C(=O)NCCc2cn[nH]c2)CCC1=O (stereo not given) | 22% |
| CN(Cc1nc2ccccc2s1)C(=O)c1ccc(F)cc1 | 27.2% |
| CC(=O)Nc1ccc(NC(=O)CSc2ncnc3c2cnn3Cc2ccccc2)cc1 | 3.21% |
| O=C(CN1C(=O)S/C(=C\c2ccccc2F)C1=O)NCCCn1ccnc1 | 1.8% |
| CN(CC(=O)NCCN1CCOCC1)S(=O)(=O)c1ccc(F)cc1 | -3.65% |
| N/C(=N\OC(=O)Cc1ccc([N+](=O)[O-])cc1)c1ccccn1 | 124% (active) |
| O=C(NCc1ccccc1Cl)c1ccc2c(=O)n(CC3CCCO3)c(=S)[nH]c2c1 (stereo not given) | 28.6% |
| COc1cccc(CNS(=O)(=O)c2cc3c(cc2C)n(C)c(=O)c(=O)n3C)c1 | -2.17% |
| COCCCNC(=S)N1CCN(c2nc(-c3cccc(OC)c3)cs2)CC1 | 21.1% |
| C/C(=N/NC(=O)c1ccn(C)n1)c1ccncc1 | 81.2% (active) |
